28 compounds from PubChem BioAssay (NCATS) can be followed below.

Results filed as inconclusive are left out. Values without a mark were called inactive. The source made the active and inactive calls. Calls come from the whole dose curve; as a rule, active = well fitted curve in the direction sought with a large enough effect; inconclusive = small, poorly fitted or top-dose-only effect, or another doubt; inactive = no such curve, though single readings can be large; an effect the other way counts as inactive or inconclusive.

Experiment [1] in a line: P-glycoprotein substrates identified in KB-3-1 adenocarcinoma cell line, qHTS therapeutic library screen (AID 1346986). Note: nearly all actives have a fitted effect of over 60% in size.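 Note: potency is for cytotoxicity meaning loss of cell viability.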 Conditions: KB-3-1 parental cells viability, CellTiter-Glo, 72 h; series mostly up to 44.5 µM. The essentials: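 KB-3-1 parental cells and P-gp-overexpressing KB-8-5-11 (colchicine omitted during assay) plated at 500 cells/well, dosed in dose-response, incubated 72 h at 37 degree C. CellTiter-Glo luminescence read; KB-8-5-11 also tested with tariquidar.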
Background: In qHTS, concentration-response curves come from the screen itself.

Experiment [2] can be described thus: P-glycoprotein substrates identified in KB-8-5-11 adenocarcinoma cell line, qHTS therapeutic library screen (AID 1346987). For activity change, negative = cytotoxicity: % is set by controls: 0 for no effect and ±100 for the full control effect. Note: nearly all actives have a fitted effect of over 65% in size. The following applies: KB-8-5-11 (P-gp overexpressing) viability, CellTiter-Glo, 72 h; series mostly up to 44.5 µM. The procedure, abridged:
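KB-8-5-11: colchicine-selected sub-line of KB-3-1 over-expressing P-gp; assay medium lacked colchicine. 72 h drug exposure at 37 degree C, CellTiter-Glo.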
Potency is the fitted concentration of half-maximal effect.

Turning to `CCC(O)C(C)C1CCC(C(C)C(=O)O)O1` (stereo unspecified), the Potency result in experiment [1] and in experiment [2] was “inactive” in each case.
As for `C/C(=C\CCC(C)CCO)C(=O)OC1(C)CCC2C(C(=O)O)=COC(OC3OC(CO)C(O)C(O)C3O)C21` (stereo unspecified), the Potency result in experiment [1] and in experiment [2] was “inactive” each time.
For the compound `C/C(=C\CCC(C)CCO)C(=O)O[C@@H]1[C@@H](O)[C@H](OC2OC=C(C(=O)O)C3CCC(C)(O)C23)O[C@H](CO)[C@H]1O` (stereo partly specified), the Potency entry in experiment [1] and in experiment [2] was “inactive” throughout.
Consider `CC(C)c1ccc(CO)cc1O[C@@H]1O[C@H](CO)[C@@H](O)[C@H](O)[C@H]1O`, for which the Potency result in experiment [1] and in experiment [2] was “inactive” throughout.
Turning to `COc1ccc(CN2C(=O)C(=O)c3cc(S(=O)(=O)N4CCC[C@H]4COc4cccnc4)ccc32)cc1`, the Potency entry in experiment [1] and in experiment [2] was “inactive” in each case.
With `CC(C)=C/C=C\[C@H](C)[C@H]1CC[C@]2(C)C[C@@H]3C(C)=CC(=O)C3/C(CO)=C\C[C@@H]12` (stereo partly specified), the Potency entry in experiment [1] and in experiment [2] was “inactive” each time.
Consider `COc1cc2c(cc1O)[C@H](c1ccc(O[C@@H]3O[C@H](CO)[C@@H](O)[C@H](O)[C@H]3O)c(OC)c1)[C@@H](CO)[C@](O)(CO)C2`, for which the Potency entry in experiment [1] and in experiment [2] was “inactive” throughout.
Turning to `O=C(O)[C@@H]1C[C@H]2C[C@@H](CCc3nn[nH]n3)CC[C@H]2CN1`, the Potency entry in experiment [1] and in experiment [2] was “inactive” throughout.
For `OC[C@H]1O[C@@H](OCCc2ccccc2)[C@H](O[C@@H]2OC[C@](O)(CO)[C@H]2O)[C@@H](O)[C@@H]1O`, the Potency result in experiment [1] and in experiment [2] was “inactive” throughout.
Turning to `CC1(C)CC[C@]2(C(=O)O)CC[C@]3(C)C(=CCC4[C@@]5(C)CC[C@H](O[C@@H]6O[C@H](C(=O)O)[C@@H](O[C@@H]7OC[C@@H](O)[C@H](O)[C@H]7O)[C@H](O)[C@H]6O)C(C)(C)C5CC[C@]43C)C2C1O` (stereo partly specified), the Potency result in experiment [1] and in experiment [2] was “inactive” each time.
As for `O=C1CCC(=O)N(O)CCCCCNC(=O)CCC(=O)N(O)CCOCCNC(=O)CCC(=O)N(O)CCCCCN1`, the Potency entry in experiment [1] and in experiment [2] was “inactive” in each case.
With `C=C1CC2C(C)(CCC(=O)O)C(C(C)(C)O)CCC2(C)C2C(=O)OC(C)(C(=O)OC)C(=O)C12C` (stereo unspecified), the Potency result in experiment [1] and in experiment [2] was “inactive” in each case.
As for `CC#CC(=O)N1CCC[C@H]1c1nc(-c2ccc(C(=O)Nc3ccccn3)cc2)c2c(N)nccn12`, the Potency entry in experiment [1] and in experiment [2] was “inactive” each time.
Regarding `CC1(C)CC[C@]2(C(=O)O)CC[C@]3(C)C(=CCC4[C@@]5(C)C[C@@H](O)[C@H](O)C(C)(C)C5CC[C@]43C)C2C1` (stereo partly specified), the Potency result in experiment [1] and in experiment [2] was “inactive” each time.
Regarding `C=C1CC[C@@H]2[C@@](C)(CO[C@@H]3O[C@H](CO)C(O)[C@H](O)C3O)[C@H](O)CC[C@@]2(C)[C@@H]1CC/C(C)=C/CO` (stereo partly specified), the outcome in experiment [1] is “inactive [at 9.29 µM]”. For the same compound, in experiment [2], the activity change, negative = cytotoxicity was 5.95% [at 9.29 µM].
On to `C=C1[C@H](OC(C)=O)[C@H]2[C@@H](OC(C)=O)[C@](C)(OC(C)=O)C[C@]2(OC(C)=O)C(=O)[C@H](C)/C=C/C(C)(C)C(=O)[C@H](OC(=O)C(C)CC)[C@H]1OC(C)=O` (stereo partly specified), for which the Potency result in experiment [1] and in experiment [2] was “inactive” in each case.
For the compound `C[C@H](NC(c1cccc(C[P+](=O)O)c1)[C@H](C)O)c1ccc(Cl)c(Cl)c1` (stereo partly specified), the Potency result in experiment [1] and in experiment [2] was “inactive” throughout.
Consider `CC(=O)c1ccc2c(c1)C(O)C(C(C)(C)O)O2` (stereo unspecified), for which the Potency result in experiment [1] and in experiment [2] was “inactive” each time.
`CC(=O)/C=C/[C@H]1[C@](C)(O)[C@@H](O)[C@H](OC(C)=O)C2C(C)(C)CCC[C@@]21C` (stereo partly specified): the Potency entry in experiment [1] and in experiment [2] was “inactive” each time.
Turning to `O=C(NCC(O)CO)c1ccncc1Nc1ccc(I)cc1F` (stereo unspecified), the Potency result in experiment [1] and in experiment [2] was “inactive” in each case.
In the case of `COC(=O)C1=CO[C@@H](O[C@@H]2O[C@H](CO)[C@@H](O)[C@H](O)[C@H]2O)[C@@H]2C(COC(C)=O)=C[C@H](O)[C@H]12`, the Potency entry in experiment [1] and in experiment [2] was “inactive” throughout.
As to `CCS(=O)(=O)N1CCN(c2ccc(Nc3ncc(C(N)=O)c(NC4CC4)n3)cc2)CC1`, the Potency was 4.61 µM (active) in experiment [1] and 7.31 µM (active) in experiment [2].
`CC1(c2nc3c(C(N)=O)cccc3[nH]2)CCCN1` (stereo unspecified): the Potency result in experiment [1] and in experiment [2] was “inactive” in each case.
For `Cn1c2ccc(F)cc2c2c(C(=O)N3CCCC3)cn(-c3ccccc3)c(=O)c21`, the Potency entry in experiment [1] and in experiment [2] was “inactive” each time.
For `C[C@@H]1O[C@@H](O[C@H]2[C@@H](OC(=O)[C@]34CCC(C)(C)CC3C3=CCC5[C@@]6(C)C[C@H](O)[C@H](O[C@@H]7O[C@H](C(=O)O)[C@@H](O)[C@H](O)[C@H]7O)[C@@](C)(C(=O)O)C6CC[C@@]5(C)[C@]3(C)CC4)OC[C@H](O)[C@@H]2O)[C@H](O)[C@H](O)[C@H]1O[C@@H]1OC[C@@H](O)[C@H](O)[C@H]1O` (stereo partly specified), the outcome in experiment [1] was “inactive [at 9.29 µM]”. For the same compound, the activity change, negative = cytotoxicity in experiment [2] was 1.24% [at 9.29 µM].
For the compound `CC(=O)c1c(O)cc(O[C@@H]2O[C@H](CO)[C@@H](O)[C@H](O)[C@H]2O)cc1O`, the Potency entry in experiment [1] and in experiment [2] was “inactive” in each case.
For the compound `OC[C@H]1O[C@@H](OC[C@H]2O[C@@H](OC/C=C/c3ccccc3)[C@H](O)[C@@H](O)[C@@H]2O)[C@@H](O)[C@@H]1O`, the Potency result in experiment [1] and in experiment [2] was “inactive” each time.
For the compound `C[C@@H]1O[C@@H](O[C@H]2[C@H](O[C@H]3[C@H](O[C@H]4CC[C@@]5(C)C(CC[C@]6(C)C5CC=C5[C@@H]7CC(C)(C)CC[C@]7(C(=O)O[C@@H]7O[C@H](CO)[C@@H](O[C@@H]8O[C@@H](C)[C@H](O)[C@@H](O)[C@H]8O)[C@H](O)[C@H]7O)CC[C@]56C)C4(C)C)OC[C@H](O)[C@@H]3O)O[C@H](CO)[C@@H](O)[C@@H]2O)[C@H](O)[C@H](O)[C@H]1O` (stereo partly specified), the outcome in experiment [1] and in experiment [2] was “inactive [at 9.29 µM]” throughout.
